WRN helicase inh-1: WRN helicase (human) inhibition; hit rate 0.46% among 360,000; Potency, µM (highest dose often 114 µM), hits mostly inhibitors; Q14191; WRN helicase unwinding, fluorescent forked duplex, kinetic; further: nearly all actives have a fitted effect of over 55% in size
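Kinetic fluorescence helicase assay: unwinding of a quenched forked DNA duplex (100 nM final) with 2 mM ATP final raises red fluorescence (525/598 nm). Compounds sat 15 min at room temperature with 20 nM WRN beforehand.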
RECQ1 inh: RECQ1 (human) helicase inhibition; hit rate 0.54% among 240,000; P46063; RECQ1 DNA unwinding, red fluorescence kinetic read; Potency, µM (series often up to 57.3 µM), most hits filed as inhibitors; further: nearly all actives have a fitted effect of over 30% in size
Target sequence (P46063 whole entry, looked up): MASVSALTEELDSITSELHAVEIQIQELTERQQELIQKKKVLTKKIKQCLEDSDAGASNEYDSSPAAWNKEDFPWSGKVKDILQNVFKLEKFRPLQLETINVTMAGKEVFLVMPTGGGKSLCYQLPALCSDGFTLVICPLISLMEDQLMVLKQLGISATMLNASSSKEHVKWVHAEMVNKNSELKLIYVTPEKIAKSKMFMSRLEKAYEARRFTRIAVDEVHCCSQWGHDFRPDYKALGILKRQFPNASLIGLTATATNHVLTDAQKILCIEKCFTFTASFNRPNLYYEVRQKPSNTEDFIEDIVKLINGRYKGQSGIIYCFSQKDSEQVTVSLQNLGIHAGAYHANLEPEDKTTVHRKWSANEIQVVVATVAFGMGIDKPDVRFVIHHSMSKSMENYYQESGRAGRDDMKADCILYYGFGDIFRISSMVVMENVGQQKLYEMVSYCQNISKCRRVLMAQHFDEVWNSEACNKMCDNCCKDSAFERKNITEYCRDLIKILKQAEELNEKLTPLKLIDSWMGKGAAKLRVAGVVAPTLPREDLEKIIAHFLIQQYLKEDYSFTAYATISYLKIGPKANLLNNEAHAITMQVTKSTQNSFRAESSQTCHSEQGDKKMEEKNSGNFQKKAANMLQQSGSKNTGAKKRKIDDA
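50 nM RECQ1T1 preincubated 15 min with compound in Tris pH 8.0 buffer with MgCl2, DTT, Tween-20 and 2.5 ug/ml poly(dI-dC); started with 200 nM TAMRA/BHQ-2 forked duplex and 2 mM ATP. Unwinding read as fluorescence (525/598 nm), two reads 2 h apart.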
BLM helicase inh-1: inhibitors of human Bloom syndrome helicase BLM. recombinant BLM DNA unwinding, fluorescence dequenching. Potency, µM (titrated, usually from 56.1 µM), actives largely listed as inhibitors. hit rate 0.2% among 350,000. AID 2528; further: nearly all actives have a fitted effect of over 35% in size
ERG-DNA inh: ERG Ets/DNA interaction inhibition; P11308; fluorescence polarization, His-ERG Ets domain / labelled DNA; Potency, µM (highest dose often 76.9 µM), actives largely listed as inhibitors; hit rate 0.028% among 370,000; AID 624246; active means well fitted inhibition curve with a large enough effect in the polarisation, with a control signal flat; inconclusive means small, poorly fitted or top-dose-only effect, or effect the other way, or a change in a side signal; inactive means no such curve, though single readings can be large or run the other way; the % refers to the polarisation;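 further: polarization taken with two DNA probes labelled with fluorescein and Texas red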
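His-tagged ERG Ets domain (1 uM in the protein solution; 300mM KCl, 50mM Tris-HCl, 1mM EDTA, 1mM DTT, pH 7.5) received compound, then a probe mix of 5 nM fluorescein-DNA and 100nM Texas-615-DNA. Fluorescence polarization was read for both dyes.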
KAT2A inh: blocks human GCN5L2 histone acetyltransferase; Q92830; GCN5L2 HAT assay, ThioGlo1 CoA-SH fluorescence; Potency, µM (top dose mostly 58.9 µM), most hits filed as inhibitors; hit rate 0.21% among 390,000
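Titration-based screen in which CoA formation is detected via maleimide probe ThioGlo1 (50uM) turning fluorescent on thiol reaction; substrates H3(1-25) 75uM and acetyl-CoA 70uM, GCN5L2 20nM, 20 min incubation at room temperature.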
APE1 inh: APE1 (human) endonuclease inhibition; P27695; recombinant APE1, TAMRA/BHQ-2 abasic DNA cleavage fluorescence; Potency, µM (series often up to 65.8 µM), most hits filed as inhibitors; hit rate 0.35% among 350,000; AID 2517; further: nearly all actives have a fitted effect of over 55% in size
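Activity was derived from the fluorescence gain between first and third kinetic reads (60 s intervals, ex 525/em 598 nm) after 50 nM THF-abasic TAMRA/BHQ-2 duplex was added to 0.75 nM APE1 preincubated 15 min with compound.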
WRN helicase inh-2: WRN helicase inhibition, cherry-pick retest; shares compounds with WRN helicase inh-1; WRN helicase DNA unwinding, fluorescence kinetic; Potency, µM (titrated, usually from 57.1 µM), actives largely listed as inhibitors; hit rate 63% among 610; AID 720497; further: nearly all actives have a fitted effect of over 65% in size
TO displacement: binds DNA, flagged in WRN inhibitor counterscreen; shares compounds with WRN helicase inh-1; thiazole orange DNA binding displacement, fluorescence; Potency, µM (doses to about 57.1 µM), most hits filed as inhibitors; hit rate 10% among 610; AID 720499;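 further: drop in dye fluorescence marks compound binding to DNA; nearly all actives have a fitted effect of over 60% in size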
BLM helicase inh-2: blocks human BLM helicase in WRN counterscreen; Recombinant BLM helicase DNA unwinding, red fluorescence; hit rate 60% among 610; Potency, µM (series often up to 57.1 µM), most hits filed as inhibitors; shares compounds with WRN helicase inh-1; further: nearly all actives have a fitted effect of over 60% in size
Numbers stand for hits; . = inactive; ? = inconclusive; / = not tested or not shown; [ ] = remark or other dose. A selection: hits, their analogues and other compounds. The true share with any hit is near 0.88%. Unless noted, the call rests on the fitted dose curve; in most records, active means well fitted curve in the direction sought with a large enough effect; inconclusive means small, poorly fitted or top-dose-only effect, or another doubt; inactive means no such curve, though single readings can be large; an effect the other way counts as inactive or inconclusive.

SMILES | WRN helicase inh-1 | RECQ1 inh | BLM helicase inh-1 | ERG-DNA inh | KAT2A inh | APE1 inh | WRN helicase inh-2 | TO displacement | BLM helicase inh-2
[CH3][Hg][Cl] | / | . | / | / | / | . | / | / | /
NC(N)=NCCC[C@@H](N)C(=O)O | / | . | . | / | . | . | / | / | /
Cc1ccc(S(=O)(=O)Oc2ccccc2C=C2C(=O)N(C)C(=O)N(C)C2=O)cc1 | 45µM | / | . | . | . | . | . | . | .
COc1cc(/C=C2\C(=O)NC(=O)N(c3ccccc3)C2=O)cc(OC)c1O | . | . | . | . | . | . | / | / | /
Cc1ccc(C)c(N2CCN(c3ncnc4onc(C)c34)CC2)c1 | / | / | . | . | . | / | / | / | /
Cc1cc(/C=C2\C(=O)NC(=O)N(Cc3ccccc3)C2=O)c(C)n1-c1ccc(Cl)c(C(=O)O)c1 | 28µM | 35µM | . | . | ? | ? | 6.8µM | . | 1.9µM
CN(C)CC(C(=O)Cc1ccccc1)c1ccccc1 (centres undefined) | 45µM | / | / | . | / | / | 0.3µM | . | ?
O=C1CC=C2C3CC4N(CCC45c4cc(O)c(O)cc4N1C25)CC3=CCBr (centres undefined) | 28µM | / | / | . | / | / | 19µM | . | 5.4µM
CC1=CC[C@@H]2[C@@H](C1)c1c(O)cc(CC#CCCCNS(C)(=O)=O)cc1OC2(C)C | / | . | . | / | / | . | / | / | /

Assay outcomes (PubChem)
